# Test results from the supplement of paper PMC12282887.
# ± gives the standard deviation of the averaged measurements.
# Assays:
# Test in all cases: promoter activity interaction Z-score (Lux/OD deviation from empty-vector control); higher = stronger promoter induction by the compound
# [1] = tested on: E. coli BW25113 acrABp lux reporter
# In short: (§1)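 At 37°C, E. coli BW25113 reporter cultures in 40 µl LB Lennox in 384-well plates were read for OD600 and luminescence every 30 min for 12 h. Windows were 0–8 h for wild type and 1–9 h for deletion strains, and wells under 10% of the median growth value were removed. The score is the Z-transformed residual of growth-normalised luminescence against a control fit.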
# [2] = tested on: E. coli BW25113 micFp lux reporter
# In short: as §1
# [3] = tested on: E. coli BW25113 ompFp lux reporter
# In short: as §1
# [4] = tested on: E. coli BW25113 robp lux reporter
# In short: as §1
# [5] = tested on: E. coli BW25113 soxSp lux reporter
# In short: as §1
# [6] = tested on: E. coli BW25113 tolCp lux reporter
# In short: as §1
# [7] = 0.0012 µg/ml, genetic background: wild type
# [8] = 0.0012 µg/ml, genetic background: ΔmarA
# [9] = 0.0012 µg/ml, genetic background: Δrob
# [10] = 0.0012 µg/ml, genetic background: ΔsoxS
# [11] = 0.0024 µg/ml, genetic background: wild type
# [12] = 0.0024 µg/ml, genetic background: ΔmarA
# [13] = 0.0024 µg/ml, genetic background: Δrob
# [14] = 0.0024 µg/ml, genetic background: ΔsoxS
# [15] = 0.0048 µg/ml, genetic background: wild type
# [16] = 0.0048 µg/ml, genetic background: ΔmarA
# [17] = 0.0048 µg/ml, genetic background: Δrob
# [18] = 0.0048 µg/ml, genetic background: ΔsoxS
# [19] = 0.01 µg/ml, genetic background: wild type
# [20] = 0.01 µg/ml, genetic background: ΔmarA
# [21] = 0.01 µg/ml, genetic background: Δrob
# [22] = 0.01 µg/ml, genetic background: ΔsoxS
smiles,measurement,setting,value
CO/N=C(\C(=O)N[C@@H]1C(=O)N2C(C(=O)O)=C(COC(C)=O)CS[C@H]12)c1csc(N)n1 [Cefotaxime],promoter activity interaction Z-score,[1]; [7],-0.284 ± 0.025
same,promoter activity interaction Z-score,[1]; [8],0.0868 ± 0.9
same,promoter activity interaction Z-score,[1]; [9],-0.103 ± 0.27
same,promoter activity interaction Z-score,[1]; [10],-0.098 ± 0.18
same,promoter activity interaction Z-score,[1]; [11],-0.0863 ± 0.2
same,promoter activity interaction Z-score,[1]; [12],-0.059 ± 0.93
same,promoter activity interaction Z-score,[1]; [13],0.00639 ± 0.18
same,promoter activity interaction Z-score,[1]; [14],0.118 ± 0.16
same,promoter activity interaction Z-score,[1]; [15],-0.23 ± 0.15
same,promoter activity interaction Z-score,[1]; [16],0.42 ± 0.9
same,promoter activity interaction Z-score,[1]; [17],-0.311 ± 0.072
same,promoter activity interaction Z-score,[1]; [18],-0.148 ± 0.096
same,promoter activity interaction Z-score,[1]; [19],-0.274 ± 0.025
same,promoter activity interaction Z-score,[1]; [20],-1.6 ± 0.042
same,promoter activity interaction Z-score,[1]; [21],-0.154 ± 0.33
same,promoter activity interaction Z-score,[1]; [22],0.212 ± 0.064
same,promoter activity interaction Z-score,[2]; [7],0.00627 ± 0.0068
same,promoter activity interaction Z-score,[2]; [8],-0.0578 ± 0.08
same,promoter activity interaction Z-score,[2]; [9],0.0368 ± 0.11
same,promoter activity interaction Z-score,[2]; [10],-0.0273 ± 0.11
same,promoter activity interaction Z-score,[2]; [11],-0.0766 ± 0.15
same,promoter activity interaction Z-score,[2]; [12],0.0449 ± 0.11
same,promoter activity interaction Z-score,[2]; [13],0.0295 ± 0.15
same,promoter activity interaction Z-score,[2]; [14],-0.18 ± 0.098
same,promoter activity interaction Z-score,[2]; [15],-0.0576 ± 0.36
same,promoter activity interaction Z-score,[2]; [16],-0.223 ± 0.19
same,promoter activity interaction Z-score,[2]; [17],0.0329 ± 0.18
same,promoter activity interaction Z-score,[2]; [18],-0.198 ± 0.15
same,promoter activity interaction Z-score,[2]; [19],-0.5 ± 0.52
same,promoter activity interaction Z-score,[2]; [20],-0.278 ± 0.011
same,promoter activity interaction Z-score,[2]; [21],-0.0107 ± 0.074
same,promoter activity interaction Z-score,[2]; [22],-0.133 ± 0.077
same,promoter activity interaction Z-score,[3]; [7],-0.111 ± 0.025
same,promoter activity interaction Z-score,[3]; [8],-0.439 ± 0.11
same,promoter activity interaction Z-score,[3]; [9],-0.492 ± 0.1
same,promoter activity interaction Z-score,[3]; [10],0.179 ± 0.43
same,promoter activity interaction Z-score,[3]; [11],0.0538 ± 0.32
same,promoter activity interaction Z-score,[3]; [12],0.191 ± 0.18
same,promoter activity interaction Z-score,[3]; [13],-0.287 ± 0.12
same,promoter activity interaction Z-score,[3]; [14],-0.23 ± 0.033
same,promoter activity interaction Z-score,[3]; [15],-0.24 ± 0.46
same,promoter activity interaction Z-score,[3]; [16],-0.537 ± 0.14
same,promoter activity interaction Z-score,[3]; [17],-0.409 ± 0.18
same,promoter activity interaction Z-score,[3]; [18],-0.158 ± 0.26
same,promoter activity interaction Z-score,[3]; [19],-0.753 ± 0.55
same,promoter activity interaction Z-score,[3]; [20],-2.18 ± 0.79
same,promoter activity interaction Z-score,[3]; [21],-0.598 ± 0.51
same,promoter activity interaction Z-score,[3]; [22],-2.53
same,promoter activity interaction Z-score,[4]; [7],-0.219 ± 0.23
same,promoter activity interaction Z-score,[4]; [8],-0.756 ± 0.2
same,promoter activity interaction Z-score,[4]; [9],-0.209 ± 0.28
same,promoter activity interaction Z-score,[4]; [10],-0.0836 ± 0.31
same,promoter activity interaction Z-score,[4]; [11],-0.0844 ± 0.072
same,promoter activity interaction Z-score,[4]; [12],0.0702 ± 0.056
same,promoter activity interaction Z-score,[4]; [13],0.0668 ± 0.073
same,promoter activity interaction Z-score,[4]; [14],-0.0496 ± 0.19
same,promoter activity interaction Z-score,[4]; [15],0.227 ± 0.29
same,promoter activity interaction Z-score,[4]; [16],-0.466 ± 0.095
same,promoter activity interaction Z-score,[4]; [17],0.0502 ± 0.2
same,promoter activity interaction Z-score,[4]; [18],-0.0174 ± 0.097
same,promoter activity interaction Z-score,[4]; [19],-1.42 ± 0.066
same,promoter activity interaction Z-score,[4]; [20],-2.06 ± 1.6
same,promoter activity interaction Z-score,[4]; [21],-1.76 ± 0.19
same,promoter activity interaction Z-score,[4]; [22],-2.39 ± 0.34
same,promoter activity interaction Z-score,[5]; [7],0.251 ± 0.06
same,promoter activity interaction Z-score,[5]; [8],-0.00348 ± 0.14
same,promoter activity interaction Z-score,[5]; [9],0.17 ± 0.16
same,promoter activity interaction Z-score,[5]; [10],0.0148 ± 0.24
same,promoter activity interaction Z-score,[5]; [11],0.182 ± 0.044
same,promoter activity interaction Z-score,[5]; [12],0.121 ± 0.06
same,promoter activity interaction Z-score,[5]; [13],0.225 ± 0.25
same,promoter activity interaction Z-score,[5]; [14],0.066 ± 0.3
same,promoter activity interaction Z-score,[5]; [15],-0.0447 ± 0.15
same,promoter activity interaction Z-score,[5]; [16],-0.225 ± 0.1
same,promoter activity interaction Z-score,[5]; [17],-0.0284 ± 0.17
same,promoter activity interaction Z-score,[5]; [18],-0.179 ± 0.2
same,promoter activity interaction Z-score,[5]; [19],-0.209 ± 0.042
same,promoter activity interaction Z-score,[5]; [20],-0.312 ± 0.071
same,promoter activity interaction Z-score,[5]; [21],-0.223 ± 0.19
same,promoter activity interaction Z-score,[5]; [22],0.193 ± 0.17
same,promoter activity interaction Z-score,[6]; [7],0.0259 ± 0.64
same,promoter activity interaction Z-score,[6]; [8],0.293 ± 0.38
same,promoter activity interaction Z-score,[6]; [9],-0.312 ± 0.38
same,promoter activity interaction Z-score,[6]; [10],-0.0825 ± 0.76
same,promoter activity interaction Z-score,[6]; [11],0.373 ± 1.2
same,promoter activity interaction Z-score,[6]; [12],0.241 ± 0.74
same,promoter activity interaction Z-score,[6]; [13],-0.132 ± 1.1
same,promoter activity interaction Z-score,[6]; [14],-0.287 ± 1.4
same,promoter activity interaction Z-score,[6]; [15],0.132 ± 0.29
same,promoter activity interaction Z-score,[6]; [16],-0.365 ± 0.46
same,promoter activity interaction Z-score,[6]; [17],-0.311 ± 0.89
same,promoter activity interaction Z-score,[6]; [18],0.17 ± 0.82
same,promoter activity interaction Z-score,[6]; [19],-0.425 ± 1.4
same,promoter activity interaction Z-score,[6]; [20],-0.436 ± 0.19
same,promoter activity interaction Z-score,[6]; [21],0.622 ± 1.5
same,promoter activity interaction Z-score,[6]; [22],-0.234 ± 0.026
